Compound activity: PubChem, National Center for Advancing Translational Sciences (NCATS)
An excerpt weighted towards active compounds, which were near 7.3% of everything screened.
HCV inh = blocks hepatitis C virus; Potency, µM (highest dose often 41.8 µM), most hits filed as inhibitors; hit rate 3.4% among 340,000; Huh7.5.1 HCVcc-Cre infection, luciferase reporter, 44 h
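1,000 cells/well; 4 h culture; + compound; + HCVcc-Cre (~0.5 moi); 44 h; luciferase substrate, RT 15 min; read 15 sec.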
FMDV antiviral = blocks foot and mouth disease virus. hit rate 1.2% among 410,000. Potency, µM (titrated, usually from 57.9 µM), most hits filed as inhibitors. FMDV antiviral cell-based qHTS. AID 1159524; calls by dose curve; tested in HEK293T cells; note: read-out not given here; nearly all actives have a fitted effect of over 45% in size
AmpC inh no detg = AmpC beta-lactamase inhibition without detergent | P00811 | AmpC nitrocefin hydrolysis, absorbance 480 nm, 0.0001% Triton | Potency, µM (series often up to 57.1 µM), actives largely listed as inhibitors | hit rate 0.52% among 330,000; note: nearly all actives have a fitted effect of over 20% in size
Target sequence (P00811 whole entry, looked up): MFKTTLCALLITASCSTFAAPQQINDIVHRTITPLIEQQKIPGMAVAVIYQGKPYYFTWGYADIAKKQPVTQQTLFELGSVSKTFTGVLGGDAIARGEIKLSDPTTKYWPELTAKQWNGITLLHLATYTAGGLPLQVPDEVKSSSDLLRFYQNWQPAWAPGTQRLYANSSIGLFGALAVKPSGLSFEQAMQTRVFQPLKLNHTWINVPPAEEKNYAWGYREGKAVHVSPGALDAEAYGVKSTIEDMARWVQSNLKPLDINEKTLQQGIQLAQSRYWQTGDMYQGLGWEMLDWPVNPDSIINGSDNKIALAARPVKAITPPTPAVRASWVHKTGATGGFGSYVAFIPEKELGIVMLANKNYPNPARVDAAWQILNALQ
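20 mM phosphate pH 7.0 + 0.01% (detergent screen) or 0.0001% Triton X-100; 5.3 nM AmpC reagent; cpd preinc 15 min RT; nitrocefin (800 uM stock) to start; A480 q20 s × 4 min; Activity was normalised to no-enzyme and no-compound control wells.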
AmpC detergent = blocks E. coli AmpC beta-lactamase in detergent assay | AmpC hydrolysis of nitrocefin, absorbance 480 nm, 0.01% Triton | Potency, µM (series often up to 114 µM), most hits filed as inhibitors | hit rate 0.041% among 370,000; note: nearly all actives have a fitted effect of over 25% in size
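AmpC (5.3 nM in the dispensed reagent) in 20 mM phosphate pH 7.0 with 0.01% (detergent screen) or 0.0001% Triton X-100 was preincubated with compounds for 15 min at room temperature. Nitrocefin was then added from an 800 uM solution, and hydrolysis was followed at 480 nm.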
HCMV inh = human cytomegalovirus inhibition; HFF cells, HCMV-luciferase reporter, 72 h; stronger effect = lower value; activity change, negative = inhibition, % at 57.5 µM; hit rate 4.5% among 410,000; in the data active = activity change below about -60%; inconclusive = no clear call, values can overlap the other calls; inactive = above about -39%
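Screen run at 2 compound doses on HFFs infected with reporter HCMV, MOI 1 PFU/cell. Luciferase activity from cell lysates at 72 h post infection gave inhibition relative to buffer-only and Salinomycin wells.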
Numbers stand for hits; n = inactive; u = inconclusive; x = no result shown; [ ] = dose if it differs, or a comment. Unless noted, calls come from the whole dose curve; as a rule, active = well fitted curve in the direction sought with a large enough effect; inconclusive = small, poorly fitted or top-dose-only effect, or another doubt; inactive = no such curve, though single readings can be large; an effect the other way counts as inactive or inconclusive.

SMILES | HCV inh | FMDV antiviral | AmpC inh no detg | AmpC detergent | HCMV inh
O=C(Cc1ccccc1)N/N=C/c1ccc(-c2ccc([N+](=O)[O-])cc2)o1 | n | n | n | n | -60.6
N=c1n(CCN2CCCCC2)c2ccccc2n1CC(O)c1cccc(Br)c1 (stereo unspecified) | 12.6µM | u | n | n | u
COC(=O)c1ccc2nc(C)c(C)nc2c1 | n | n | n | n | n
CCc1cccc(C)c1NC(=O)CSc1nnc(CC)n2c1cc1occc12 | x | 22.4µM | x | n | -69.1
CC(CNC(=O)c1ccc(CSc2nc3ccncc3n2Cc2cccc(F)c2)cc1)c1ccccc1 (stereo unspecified) | x | u | x | n | -70.2
CC1=C(C(=O)NC2CCCC(C)C2C)C2(CCCCC2)OC1=O (stereo unspecified) | n | n | 35µM | n | n
COc1ccc(OC)c(S(=O)(=O)N2CCC(NC(=O)c3ccccc3)CC2)c1 | n | n | n | n | n
O=C(C(=O)N1CCC(Cc2ccccc2)CC1)c1ccccc1 | x | n | x | x | n
COc1ccc(/C=C/c2cc(-c3ccc(C)cc3)o[n+]2C)cc1 | u | 2.8µM | n | n | -104
O=C(NCc1cccs1)c1ccc(Cn2c(SCc3ccc(F)cc3)nc3cccnc32)cc1 | x | n | x | n | -63.0
COc1ccc([N+](=O)[O-])cc1NC(=O)CSc1nc(C)c(C)c(C)n1 | n | n | n | n | n
COc1ccccc1N1CCN(C(=O)c2cc3sccc3n2C)CC1 | u | n | n | n | -76
CCn1c(SCc2ccc(C(=O)Nc3cc(C)cc(C)c3)cc2)nnc1-c1ccncc1 | 11.2µM | 17.8µM | u | n | -61.5
COCCNC(=O)C1CCCN(C(=O)c2ccnc(Cl)c2)CC1 (stereo unspecified) | x | n | x | x | -69
C=CCN(c1ccccc1OC)S(=O)(=O)c1cccc(C(=O)NCc2cccs2)c1 | 4.5µM | n | n | n | -63
COc1ccc(/C=N/NC(=O)c2ccc(CN3C(=O)c4cccc5cccc3c45)cc2)cc1O | u | n | n | n | n
COc1cccc(C(=O)/C=C/Nc2ccc(S(=O)(=O)Nc3ccc(C(C)=O)cc3)cc2)c1 | n | n | n | n | n
CCCCc1nn2c(=O)cc(COC(=O)CNC(=O)c3ccccc3C)nc2s1 | x | n | x | n | n
C#CCN1CC(COc2ccccc2)Oc2cccc(Oc3ccc(SC)c(C)c3)c2S1(=O)=O (stereo unspecified) | x | x | x | x | n
Cn1c(C(=O)N2CCN(c3nc4ccccc4s3)CC2)cc2sccc21 | n | u | n | u | -74
CC(C)(C)C(=O)CSc1nc2c(c(-c3cccs3)c1C#N)CCC2 | u | n | n | n | n
CCOc1ccc(N(CC(=O)NC(C(C)C)C(C)C)S(=O)(=O)c2ccc(OC)c(OC)c2)cc1 | 10µM | n | n | n | n
CCc1ccc(N(CC(=O)NC(C)(C)C)C(=O)CCC(=O)Nc2ccccn2)cc1 | n | n | n | n | n
COc1ccc(S(=O)(=O)N(CC(=O)NCc2ccccc2)c2ccc(C)cc2)cc1OC | x | 18µM | x | n | -105
COc1ccc(C(=O)/C=C/Nc2ccc(S(=O)(=O)Nc3cccc(C(C)=O)c3)cc2)cc1 | 11µM | n | n | n | -72
SMILES | HCV inh | FMDV antiviral | AmpC inh no detg | AmpC detergent | HCMV inh
COc1ccc(C(CNC(=O)c2ccc(Cl)c(S(=O)(=O)N3CCCC3)c2)N2CCCC2)cc1 (stereo unspecified) | u | n | n | n | n
O=C(Nc1ccc(CN2CCS(=O)(=O)CC2)cc1)c1ccc(Cl)cc1 | 10µM | n | n | n | u
CN(C)S(=O)(=O)N(CC(=O)Nc1ccccc1)c1ccccc1 | n | n | n | u | n
COc1ccc(N2CC(C(=O)N[C@@H](CC(C)C)C(=O)NC3CCCCC3)CC2=O)cc1 (stereo partly specified) | n | n | n | n | n
COc1ccc2sc(C)nc2c1NC(C)=O | n | n | n | u | n
COc1cc2c(cc1OC)-c1c(OC)c(OC)cc3ccnc(c13)C2=O | u | u | n | n | -95
Cc1cc(C)cc(OCC(=O)OC/C(O)=C(\C#N)c2nc3ccccc3[nH]2)c1 | n | n | n | u | -80.7
